Screens (PubChem)
SMN2 splice enh = qHTS Assay for Enhancers of SMN2 Splice Variant Expression; 210,000 tested, 2.8% active; Potency, µM (top dose mostly 46.1 µM), actives largely listed as activators; HEK293 SMN2-luciferase splicing reporter, luminescence, 30-36 h; further: nearly all actives have a fitted effect of over 55% in size
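HEK293 cells carry an SMN2 minigene-luciferase reporter in which exon 7 inclusion puts luciferase in frame. Cells were seeded at 2000 cells/well, attached for 10-12 hours, then exposed to compounds for 30-36 hours at 37C before ONE-Glo luminescence.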
KinaseGlo FLuc = Counterscreen for Luciferase (Kinase-Glo TM) Inhibition; Kinase-Glo luciferase, ATP luminescence, 8 min; Potency, µM (doses to about 38.3 µM), actives largely listed as inhibitors; 200,000 tested, 0.28% active; AID 1379, 2008; further: nearly all actives have a fitted effect of over 60% in size
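Light output from Kinase-Glo luciferase with luciferin and 10 uM ATP in 50 mM imidazole pH 7.2, KCl, MgCl2, Tween 20, BSA; compound pin-delivered, 8-min ambient incubation, then luminescence read.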
NPC1 prom act = qHTS Assay for NPC1 Promoter Activators; 320,000 tested, 2.4% active; AID 485313, 2010; Huh7 NPC1 promoter luciferase reporter, 24 h; Potency, µM (titrated, usually from 9.22 µM), hits mostly activators; further: nearly all actives have a fitted effect of over 60% in size
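Huh7 cells stably carrying NPC1 promoter–luciferase, plated in Opti-MEM with 10% FBS for 2 h, were exposed to compound in DMSO for 24 h at 37 °C; luciferase reagent was added for 10 min and luminescence read.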
FLuc counter = qHTS profiling assay for firefly luciferase inhibitor/activator using purifed enzyme and Km concentrations of substrates (counterscreen for miR-21 project). purified FLuc, Km substrates, luminescence inhibition. Luciferin 4-monooxygenase (Photinus pyralis), P08659. 360,000 tested, 6.9% active. Potency, µM (doses to about 57.5 µM), most hits filed as inhibitors. AID 588342, 2011; further: nearly all actives have a fitted effect of over 55% in size
Target sequence (P08659 whole entry, looked up): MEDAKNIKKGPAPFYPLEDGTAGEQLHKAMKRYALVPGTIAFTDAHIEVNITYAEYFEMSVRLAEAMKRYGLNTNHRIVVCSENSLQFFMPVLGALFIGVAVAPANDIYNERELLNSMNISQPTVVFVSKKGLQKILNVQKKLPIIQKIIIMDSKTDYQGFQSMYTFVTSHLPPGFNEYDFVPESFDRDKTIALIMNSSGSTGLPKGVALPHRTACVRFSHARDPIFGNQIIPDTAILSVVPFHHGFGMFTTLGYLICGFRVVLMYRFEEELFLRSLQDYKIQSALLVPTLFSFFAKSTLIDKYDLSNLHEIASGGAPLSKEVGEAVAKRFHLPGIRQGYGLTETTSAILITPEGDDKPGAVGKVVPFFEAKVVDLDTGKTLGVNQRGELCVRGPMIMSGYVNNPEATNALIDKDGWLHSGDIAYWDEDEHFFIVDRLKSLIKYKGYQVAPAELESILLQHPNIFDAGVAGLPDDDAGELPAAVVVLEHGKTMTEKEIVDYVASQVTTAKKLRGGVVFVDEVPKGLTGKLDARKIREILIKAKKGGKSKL
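Purified P. pyralis luciferase, 10 nM final, with Km-level 10 uM D-luciferin and 10 uM ATP in 50 mM Tris acetate pH 7.5, 10 mM Mg acetate, 0.01% Tween-20, 0.05% BSA; 6-point qHTS titration about 60 µM downward; luminescence read.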
ELG1 genotoxic = qHTS screen for small molecules that induce genotoxicity in human embryonic kidney (HEK293T) cells expressing luciferase-tagged ELG1; 330,000 tested, 1.3% active; HEK293T ELG1-luciferase reporter, luminescence, 16 h; Potency, µM (titrated, usually from 46 µM), hits mostly activators; further: nearly all actives have a fitted effect of over 60% in size
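Genotoxicity was scored as increased ELG1-luciferase reporter signal, measured by ONE-Glo luminescence (30 min, room temperature). Compound or vehicle exposure of the HEK293T reporter cells lasted 16 hr at 37°C.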
Rab9 promoter act = qHTS Assay for Rab9 Promoter Activators; 320,000 tested, 2.8% active; Huh7 Rab9 promoter-luciferase reporter, luminescence, 24 h; Potency, µM (series often up to 9.22 µM), usual class: activators; further: nearly all actives have a fitted effect of over 60% in size
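Quantitative HTS format; Huh7 Rab9-luciferase reporter cells (1500/well) receive compound 2 h post-plating, incubate 24 h at 37 °C, then get luciferase reagent for 10 min before luminescence reading.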
A number is an active result; n = inactive; u = inconclusive; x = no result shown; [ ] = dose if it differs, or a comment. Shown are actives, neighbours in structure and some others; about 7.3% of the full set was active somewhere. The call rests on the fitted dose curve; in most records, active means well fitted curve in the direction sought with a large enough effect; inconclusive means small, poorly fitted or top-dose-only effect, or another doubt; inactive means no such curve, though single readings can be large; an effect the other way counts as inactive or inconclusive.

SMILES	SMN2 splice enh	KinaseGlo FLuc	NPC1 prom act	FLuc counter	ELG1 genotoxic	Rab9 promoter act
CC(C)(C)OC(=O)NCCc1nnc(SCC(=O)c2ccc(Cl)cc2)o1	n	n	n	n	n	n
COc1ccc(C(=O)NCCn2cc(SCC(N)=O)c3ccccc32)cc1	x	x	n	15.1µM	n	n
Cc1ccc2nc3ccc(N4CCN(C)CC4)nn3c(=O)c2c1	x	n	1.6µM	6µM	u	3.5µM
COc1ccc(NC(C)=O)cc1NC(=O)CSc1nnc(-c2ccncc2)n1C	n	n	n	n	n	n
CCOc1ccc(CNC(=O)CCn2cccn2)cc1OC	x	x	x	n	x	x
c1ccc2c(c1)NC1(CCCC1)n1c-2nc2ccccc21	n	n	n	19µM	n	n
O=C(Cc1ccc([N+](=O)[O-])cc1)NCc1ccccc1Cl	n	n	n	n	n	n
Cc1cc(C)n2nc(C(=O)OCC(=O)Nc3ccc4c(c3)OCO4)nc2n1	n	n	n	n	n	n
O=C(c1ccc(-c2cccc(C(F)(F)F)c2)o1)N1CCOCC1	n	n	n	u	16µM	n
C/C(=N/Nc1nc(C)c(C)s1)c1cccc([N+](=O)[O-])c1	x	x	u	12µM	u	u
COc1ccccc1C(=O)NC(CCSC)C(=O)OCC(=O)NC(=O)NCc1ccco1 (stereo unspecified)	n	n	n	n	n	n
O=C(NCC1CCCN(C(=O)c2cccnc2)C1)c1ccc(-c2ccccc2)cc1 (stereo unspecified)	x	n	n	u	n	n
Cc1nn2c(COc3ccc(NC(=O)c4ccccc4Cl)cc3)nnc2c2ccccc12	n	n	n	6µM	n	n
Cc1ccccc1OCC(=O)NCC(c1ccco1)N1CCCCC1 (stereo unspecified)	x	x	n	n	n	n
CC(C)(CSc1ccccn1)NS(=O)(=O)c1ccc(Cl)cc1	n	n	n	n	n	n
O=c1oc2ccccc2c(N2CCCCC2)c1CN1CCCC1	n	n	n	n	n	n
c1cncc(-c2ccc3ncnc(NCc4ccc5c(c4)OCO5)c3c2)c1	x	x	n	n	n	n
S=C(NCc1cccs1)Nc1cc(Cl)cc(Cl)c1	x	x	n	n	n	n
O=S(=O)(c1ccc(F)cc1)N1CCC2(CC1)OCCO2	n	n	n	n	n	n
Cc1ccc(C)n1-c1ccc(N2CCOCC2)nc1	14µM	n	n	n	u	n
CC(c1ccccc1)C1C(C#N)=C(N)OC2=C1C(=O)CCC2 (stereo unspecified)	n	n	n	n	n	n
O=C1/C(=C/c2ccccc2Cl)SC(=S)N1CCC(=O)N1CCCCC1CCO (stereo unspecified)	x	x	n	u	n	n
C[C@@H](CCC[C@@H]1SC[C@H]2NC(=O)N[C@H]12)C(=O)O	n[9.22 µM]	n[7.66 µM]	x	x	x	x
O=C(c1ccc(-c2cccc(Cl)c2Cl)o1)N1CCOCC1	11µM	n	u	u	u	1.3µM
CCOC(=O)c1oc2ccccc2c1N	n	n	n	n	n	n
SMILES	SMN2 splice enh	KinaseGlo FLuc	NPC1 prom act	FLuc counter	ELG1 genotoxic	Rab9 promoter act
Cc1ccc2nc(-c3ccc(SCC(=O)N4CCc5ccccc54)nc3)[nH]c2c1	11µM	n	3.5µM	0.27µM	n	3.2µM
CCCc1noc(-c2ccc(-c3ccccc3)cc2)n1	u	n	1.58µM	1.51µM	u	1.58µM
Cc1ccc(C(=O)Nc2nnc(NC(=S)Nc3ccccc3)s2)cc1	x	x	n	19µM	n	n
CCOc1ccc(-c2cc(N3C(=O)Nc4ccccc4N3O)on2)cc1	n	n	n	2.4µM	n	n
COc1ccccc1-c1cc(=O)c2cc(O)ccc2o1	x	n	x	x	x	x
Cc1nn2c(=O)cc(COC(=O)c3ccccc3NC(=O)C3CCCCC3)nc2s1	x	x	x	n	x	x
Cc1cnc(NC(=O)CCNC(=O)c2ccccc2Cl)s1	n	n	n	n	n	n
O=C(Nc1nc2ccc(Cl)cc2s1)c1ccco1	3.2µM	n	0.63µM	1.7µM	u	1.3µM
Cc1ccc(CC2CC(=O)N(c3nc4ccccc4s3)C2=O)cc1 (stereo unspecified)	x	n	n	27µM	n	n
O=C(CN1CCN(CC(=O)Nc2ccccc2Cl)CC1)Nc1ccc2c(c1)OCCO2	n	n	n	n	n	n
Cc1cccc2nc(CSc3ccccc3C(=O)O)cn12	x	x	n	15µM	n	u
CC(C)c1ccc(NC(=O)c2cccc(NC3=NC4CS(=O)(=O)CC4S3)c2)cc1 (stereo unspecified)	x	x	n	6µM	n	n
COc1ccc(-c2ccc3c(N)c(C(=O)NC(C)C)sc3n2)cc1OC	x	x	n	17µM	n	n
COc1cccc2cc(-c3nc4ccccc4o3)c(=O)oc12	n	n	n	2.69µM	20.6µM	n
CS(=O)(=O)c1ccc2c(c1)sc1nc(=O)c(/C=C3/C=CC(=O)C(O)=C3)c(N)n12	x	x	n	4.78µM	u	n
Cn1c(O)c(C(C#N)=C2N=c3ccccc3=N2)c2ccccc21	n	n	n	9.5µM	n	n
CC(=O)N1N=C(c2ccc(Cl)cc2)CC1c1ccc([N+](=O)[O-])cc1 (stereo unspecified)	x	x	n	n	n	n
Cc1cccc(NC(=O)c2ccccn2)c1C	n	n	u	u	n	3.5µM
Cc1cc2occ(CC(=O)Nc3nccs3)c2cc1C(C)C	n	n	n	n	n	n
Cc1cccc(Nc2nnc(SCC(=O)c3c(N)n(C4CC4)c(=O)[nH]c3=O)s2)c1	x	x	n	u	n	n
CC(NC(=O)c1cc(COc2ccccc2)on1)c1nccs1 (stereo unspecified)	x	x	1.4µM	4.8µM	8.2µM	1.4µM
O=c1oc2ccccc2c2oc3cc(O)c(O)cc3c12	n	n	n	21.3µM	u	n
CCN(C(=O)c1ccco1)c1nc(-c2ccc(OC)cc2)cs1	x	x	3.2µM	12µM	u	4µM
O=C(N/N=C/c1cccc(Oc2ccccc2)c1)c1cccc(O)c1	x	x	n	16.9µM	n	n
O=C1C2C3C=CC(C3)C2C(=O)N1c1cccc(-c2nc3ccccc3o2)c1 (stereo unspecified)	u	n	n	n	n	n
N/C(=N\OC(=O)N1CCOCC1)c1ccc(Cl)cc1	n	n	n	u	n	u
COc1ccc(/C=N/NC(=O)c2cccc(NC(=O)c3ccccc3Cl)c2)c(OC)c1	n	n	n	4.3µM	n	n
S=C(NCCc1ccccc1)Nc1ccc(Cl)cc1	10µM	n	n	17µM	n	n
O=C1c2cccc3c(N4CCOCC4)c([N+](=O)[O-])cc(c23)C(=O)N1c1cccc2ccccc12	n	n	n	n	n	n
